Hits are enriched below; roughly 2% of the tested compounds scored in any of these assays.
M1 ag parental: nonselective activator or artifact in parental CHO-K1 cells; hit rate 0.48% among 360,000; activation, % at 3 µM; AID 602248; Fluo-8 calcium fluorescence; scaled to maximal ATP response, vehicle zero; in the data active means activation above about 15%;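 further: untransfected CHO-K1 host cells lacking M1 receptor as counterscreen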
CHO-K1 Ca antag: nonselective inhibitor or artifact in parental CHO-K1 cells; ATP-induced calcium, Fluo-8 fluorescence; inhibition, % at 3 µM; hit rate 0.6% among 360,000; AID 602250;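 active means inhibition above a per-plate cutoff, the plate's mean sample inhibition plus 3 SD, cut at about 24% in these data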
CHRM4 PAM: positive allosteric modulators of human muscarinic M4 receptor. P08173. CHO-K1 hM4/Gqi5, Fluo-8 calcium fluorescence, ACh EC20; 0% = ACh EC20, 100% = maximal ACh. activation, % at 3 µM. hit rate 0.4% among 360,000. AID 624126;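 active means activation above its plate's cutoff, the mean activation of sample wells plus 3 SD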
Target sequence (P08173 whole entry, looked up): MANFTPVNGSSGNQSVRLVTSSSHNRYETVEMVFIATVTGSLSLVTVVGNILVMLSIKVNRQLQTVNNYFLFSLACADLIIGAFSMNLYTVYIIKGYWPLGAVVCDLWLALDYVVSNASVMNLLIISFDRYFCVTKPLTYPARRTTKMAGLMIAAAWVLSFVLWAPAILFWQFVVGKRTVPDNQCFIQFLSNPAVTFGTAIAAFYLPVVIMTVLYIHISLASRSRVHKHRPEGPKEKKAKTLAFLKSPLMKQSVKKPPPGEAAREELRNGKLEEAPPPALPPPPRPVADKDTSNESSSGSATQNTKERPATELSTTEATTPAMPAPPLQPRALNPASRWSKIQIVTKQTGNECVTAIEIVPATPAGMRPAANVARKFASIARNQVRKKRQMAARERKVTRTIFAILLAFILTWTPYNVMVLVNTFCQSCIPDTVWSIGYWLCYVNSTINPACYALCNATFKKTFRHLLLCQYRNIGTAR
CHO-K1 Ca PAM: M1 PAM counterscreen hit in parental CHO-K1 cells. ATP EC20, Fluo-8 calcium fluorescence; 0% at ATP EC20, 100% at ATP max. activation, % at 3 µM. hit rate 0.02% among 360,000. AID 602247;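 active means activation above the run cutoff, the mean activation of all test compounds plus 3 SD, cut at about 40% in these data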;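 further: peak over basal fluorescence ratio in a 140 s read after ATP addition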
M4 antag: antagonists of human muscarinic M4 receptor (CHRM4); P08173; CHO-hM4 cells, ACh EC80, Fluo-8 calcium fluorescence; inhibition, % at 3 µM; hit rate 0.73% among 360,000;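 active means inhibition above its plate's cutoff, the mean inhibition of sample wells plus 3 SD, cut at about 27% in these data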
M4 ag: CHRM4 agonism in calcium assay; P08173; CHO-K1 hM4/Gqi5, Fluo-8 calcium fluorescence; vehicle 0%, full acetylcholine response 100%; activation, % at 3 µM; hit rate 0.14% among 360,000;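 active means activation above the run mean over all test wells plus 3 SD, cut at about 32% in these data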;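 further: peak over basal fluorescence ratio per well then scaled between controls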
Numbers stand for hits; i = inactive; nt = no result shown; ! = not confirmed by another sample.

SMILES	M1 ag parental	CHO-K1 Ca antag	CHRM4 PAM	CHO-K1 Ca PAM	M4 antag	M4 ag
Cc1nn(CC(=O)NCCc2ccco2)c(=O)c2nn(-c3ccccc3)c(C)c12	i	i	i	i	i	i
Cc1cc(Br)cn2c(Cc3ccccc3)c(-c3ccccc3)nc12	i	i	i	i	i	i
Cc1cnc(NC(=O)CSc2nnc(-c3ccncc3)n2C2CCCCC2)s1	i	i	33	i	i	i
C/C(=N\NC(=O)CN1CCN(S(=O)(=O)c2ccc(C)cc2)CC1)c1ccncc1	i	i	i	i	i	i
N#CC1=C(N)SC(N)=C(C#N)C1Cc1ccccc1	i	i	i	i	i	i
COc1ccc(-n2c3c(cc(C(=O)N4CCCCC4)c2=O)C(=O)CC(C)(C)C3)cc1	i	i	i	i	27	i
COc1cc(/C=C2\SC(=O)N(c3cccc(Cl)c3)C2=O)cc([N+](=O)[O-])c1O	i	i	23.4	i	i	i
O=[N+]([O-])c1cccnc1N1CCC(c2cc(-c3ccc(Cl)cc3)n[nH]2)CC1	i	i	i	i	i	i
Cn1c(=O)oc2cc(S(=O)(=O)NCCC(=O)N3CCN(c4ccccc4F)CC3)ccc21	i	i	i	i	i	i
Cc1ccn2c(=O)c(NC(=O)c3ccc(Br)o3)c(C)nc2c1	i	i	23	i	i	i
COc1ccccc1-c1nnc(Nc2nc3c(OC)cccc3s2)o1	i	i	i	i	35	i
COc1ccc(CN2CCC(Cc3ccccc3)CC2)cc1OC	i	i	i	i	i	i
COc1ccc(-c2ccc(C(=O)Nc3cccc(NS(C)(=O)=O)c3)c3occc23)c(C)c1	i	i	i	i	30.8	i
O=C(Nc1ccc2[nH]ccc2c1)c1cccs1	i	i	i	i	i	i
O=C([O-])c1ccccc1-[n+]1c(-c2ccccc2)cc(-c2ccccc2)cc1-c1ccccc1	i	i	i	i	61	i
O=C(NCC1CCN(Cc2cccc(Cl)c2)CC1)Nc1ccc(Cl)cc1	i	i	i	i	i	i
CN(CCc1ccccc1)c1cc2c(c3c1ccn3C)C1CCC2O1 (stereo not drawn)	i	i	i	i	i	i
COc1ccc(NC(=O)CN(C)C(=O)c2ccc(NS(=O)(=O)c3cccc([N+](=O)[O-])c3)cc2)cc1	i	33	i	i	i	i
CCN1/C(=C/c2ccc3cc(C)ccc3[n+]2CC)Sc2ccccc21	36	58	i	i	33	i
O=Cc1cn(-c2ccccc2)nc1-c1ccccc1	i	i	i	i	i	i
CCN1/C(=C/C=C/c2sc3ccccc3[n+]2CC)Sc2ccccc21	i	i	i	i	i	i
CC(C)OC(=O)CSc1nnc(-c2ccc(O)cc2)n1Cc1ccccc1	i	i	i	i	i	i
COc1ccc(/C=C/C(=O)OCC(=O)NC2CCCC(C)C2C)cc1S(=O)(=O)N1CCOCC1 (stereo not drawn)	i	i	i	i	i	i
Cc1ccn2c(NC(=O)c3ccccc3)c(-c3cccs3)nc2c1	i	i	i	i	i	i
Cc1cc(=O)[nH]c(SCc2nc3ccccc3s2)n1	i	i	i	i	i	i
SMILES	M1 ag parental	CHO-K1 Ca antag	CHRM4 PAM	CHO-K1 Ca PAM	M4 antag	M4 ag
CCOC(=O)CCSCC(=O)Nc1nnc(C)s1	i	i	i	i	i	i
COc1ccccc1NS(=O)(=O)c1cccc(NC(=O)Nc2cccc(Cl)c2)c1	i	33.6	i	i	47.5	i
CCN(CC)c1ccc2nc3ccccc3[n+](CC)c2c1	i	i	i	i	27.4	i
Cc1cc(NC(=O)CCCN2C(=O)c3cccc4cccc(c34)C2=O)no1	i	i	19	i	i	i
CCOC(=O)N1CCN(C(=O)c2cc(COc3ccc4ncccc4c3)on2)CC1	i	25	i	i	i	i
COc1cc(OC)cc(-c2sc3ccc(OC)cc3c2-c2ccc(OCCN3CCOCC3)cc2)c1	i	i	i	i	i	i
O=S(=O)(C/C(=C/CO)S(=O)(=O)c1ccccc1)c1ccccc1	i	i	i	i	30.4	i
O=C(CSc1ccccc1)Nc1ccc2c(c1)OCCO2	i	i	i	i	i	i
O=C(Nc1ccc2c(c1)OCCO2)c1cccc(C(=O)Nc2ccc3c(c2)OCCO3)c1	i	i	i	i	i	i
COc1ccc(C(c2c(C)[nH]n(-c3ccccc3)c2=O)c2c(C)[nH]n(-c3ccccc3)c2=O)cc1OC	15	i	i	i	i	i
CCN(CC)CCCOC(=O)C(c1ccccc1)c1ccccc1	i	i	i	i	91	i
CCCCNC(=O)CSc1ccc(S(=O)(=O)N2CCOCC2)cn1	i	i	i	i	i	i
CC(C(=O)NCc1ccco1)c1ccc([N+](=O)[O-])cc1 (stereo not drawn)	i	24.8	i	i	i	i
COC(=O)c1ccc(NC(=O)CCc2nnc3ccc(NCc4ccco4)nn23)cc1	i	i	i	i	i	i
Cc1ccc(Cl)cc1N1CCN(CC(=O)Nc2ccc(CN3CCCCC3)cc2)CC1	i	i	i	i	i	i
Nc1cc(N)cc(-c2nc3ccccc3[nH]2)c1	i	i	i	i	26.5	i
O=C(Nc1ccccc1C(=O)Nc1nnc(C(F)(F)F)s1)c1ccccc1Cl	28	27	i	i	i	i
Cc1cc([N+](=O)[O-])nn1CC(=O)N/N=C/c1ccccc1O	i	i	i	i	i	i
COc1ccc(S(=O)(=O)N2CCOCC2)cc1NC(=O)CO/N=C/c1ccccc1OC(F)F	15.1	i	i	i	i	i
CCc1sc(C(=O)Nc2ncccc2C)cc1C	i	i	i	i	i	i
CCc1nnc(SCC(=O)NC2CCCC2)nc1CC	i	33	i	i	i	i
CC1Sc2ccc(S(=O)(=O)N3CCC(C(=O)NCCc4ccccc4)CC3)cc2NC1=O (stereo not drawn)	i	i	i	i	i	i
O=C1CC(c2ccccc2)c2ccccc21 (stereo not drawn)	i	i	i	i	i	i
COC(=O)c1cc(NC(=O)CC2C(=O)NCCN2C(=O)c2ccccc2)cc(C(=O)OC)c1 (stereo not drawn)	i	i	i	i	i	i
CN(C)CCCN(C(=O)CCc1ccccc1)c1nc2ccc(F)cc2s1	i	i	i	i	i	i
NC1=NC2(CCCCC2)n2c(nc3ccccc32)N1	i	i	i	i	i	i
COc1ccccc1NS(=O)(=O)c1cc(NC(=O)c2ccc(Cl)nc2)ccc1Cl	16.1	i	i	i	i	i
CCOC(=O)C1CCN(C(=O)c2ccc(C)o2)CC1	i	i	i	i	100	i
COc1ccc2c(c1)c1c3n2CCN(C)C3=NCC1	i	i	15	i	i	i
O=C(NCC(c1ccco1)N1CCCCC1)c1ccc(OCc2ccccc2)cc1 (stereo not drawn)	i	i	i	i	i	i

Screens (PubChem)
